KB-V1 cytotox = qHTS assay for MDR1-selective chemotherapeutics: Primary screen using the drug-selected MDR subline cells KB-V1 | hit rate 3.4% among 400,000 | AID 1347076, 2019 | KB-V1 MDR cells viability, CellTiter-Glo, 72 h | Potency, µM (titrated, usually from 46.1 µM), actives largely listed as cytotoxic; note: potency is the fitted concentration of half-maximal effect; nearly all actives have a fitted effect of over 60% in size
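Cells of the MDR subline KB-V1 are plated, dosed with compound at multiple concentrations, and incubated 72 h at 37 degrees C; CellTiter-Glo is then added and luminescence read after 10 min.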
Giardia killer = Small Molecules that selectively kill Giardia lamblia: qHTS; Giardia lamblia trophozoite viability; activity change, % at 7.66 µM, hits read low; hit rate 0.15% among 340,000; in the data active = activity change below about -80%; inconclusive = between about -30% and that limit;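 note: parasites exposed to compound for two days anaerobically before the ATP read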
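Killing of trophozoites was scored by loss of ATP luminescence after a 48 hrs anaerobic exposure to compounds at 37 deg C, using 100 cells per well.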
PI4K2A inh = qHTS for small molecular inhibitors of PI4K2A. purified PI4K2A, ADP-Glo luminescence, 1 h; active compounds read low. activity change, negative = inhibition, % at 76.9 µM. hit rate 0.13% among 420,000. AID 1346378, 2018; in the data active = activity change below about -50%; inconclusive = mostly about -30% to -49%;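 note: -100% = wells without enzyme as full effect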
Target sequence (Q9BTU6 whole entry, looked up): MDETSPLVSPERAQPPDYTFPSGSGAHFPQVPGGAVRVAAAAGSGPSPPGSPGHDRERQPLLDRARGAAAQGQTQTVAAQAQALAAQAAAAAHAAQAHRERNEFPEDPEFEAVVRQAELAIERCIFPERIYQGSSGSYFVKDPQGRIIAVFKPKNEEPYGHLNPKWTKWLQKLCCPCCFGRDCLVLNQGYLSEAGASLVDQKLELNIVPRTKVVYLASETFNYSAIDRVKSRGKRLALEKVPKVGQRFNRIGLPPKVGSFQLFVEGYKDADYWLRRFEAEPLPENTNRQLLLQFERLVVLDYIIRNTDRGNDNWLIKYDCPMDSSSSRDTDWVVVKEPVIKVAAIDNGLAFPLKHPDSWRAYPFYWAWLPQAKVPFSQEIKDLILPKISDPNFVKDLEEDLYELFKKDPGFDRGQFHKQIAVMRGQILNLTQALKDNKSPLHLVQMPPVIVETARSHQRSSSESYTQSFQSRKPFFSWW
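In this quantitative HTS, ADP production by PI4K2A was quantified luminescently after 1 h at ambient temperature; 100 microM adenosine served as plate-quality control.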
Nrf2 inh = Nrf2 qHTS screen for inhibitors. A549 ARE-Fluc reporter, luciferase luminescence, 18-24 h. Potency, µM (titrated, usually from 46 µM), for inactives: at the highest dose activity change, negative = inhibition, hits mostly inhibitors. hit rate 2.1% among 360,000; note: potency is the fitted concentration of half-maximal effect; nearly all actives have a fitted effect of over 60% in size
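In this cell-based qHTS, ARE-driven firefly luciferase in A549 cells reports Nrf2 activity; the luminescent signal after BugLite lysis is the measured value, with a prior CellTiter-Fluor read for cell health.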
KB-3-1 tox = qHTS assay for MDR1-selective chemotherapeutics: Primary screen using the parental adenocarcinoma cell KB-3-1; KB-3-1 viability, CellTiter-Glo ATP luminescence, 72 h; Potency, µM (titrated, usually from 46.1 µM), hits mostly cytotoxic; hit rate 1.4% among 400,000; note: potency is the fitted concentration of half-maximal effect; nearly all actives have a fitted effect of over 60% in size
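Screening of KB-3-1 cells (DMEM, 10% FBS, phenol-red free) ran from lowest to highest compound concentration; after 72 h at 37 °C viability was read luminescently and curves fitted.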
A549 tox = Nrf2 qHTS screen for inhibitors: counterscreen for cytotoxicity; A549 ARE-Fluc cells, CellTiter-Fluor viability, 18-24 h; Potency, µM (doses to about 46 µM), for the others: at the highest dose activity change, negative = cytotoxicity, hits mostly inhibitors; hit rate 0.16% among 390,000; note: potency is the fitted concentration of half-maximal effect
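A549 ARE-Fluc cells in 5% FBS OPTI-MEM, 5000 cells/well, rested 2 h then exposed to compounds in concentration-response for 18-24 h at 37 °C. Viability by CellTiter-Fluor fluorescence (Ex 405/Em 525) after 30 min; luciferase luminescence (BugLite, 15 min, RT) read afterwards.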
* = called active by the depositor; i = inactive; u = inconclusive; x = no result given. In the library only some 5.7% were active in any assay of this set; here they are far more common. Unless noted, calls come from the whole dose curve; as a rule, active = well fitted curve in the direction sought with a large enough effect; inconclusive = small, poorly fitted or top-dose-only effect, or another doubt; inactive = no such curve, though single readings can be large; an effect the other way counts as inactive or inconclusive. Unless noted, % is set by controls: 0 for no effect and ±100 for the full control effect.

SMILES	KB-V1 cytotox	Giardia killer	PI4K2A inh	Nrf2 inh	KB-3-1 tox	A549 tox
COc1ccc(-c2nn(C)c3sc(C(=O)NCc4ccco4)cc23)cc1OC	i	4.3	-12.9	18.4%	i	0.5%
COc1ccc(-c2nn(C)c3sc(C(=O)Nc4cc(OC)c(OC)c(OC)c4)cc23)cc1OC	x	x	3.0	23.1µM*	x	u
Cc1ccc(OCC(=O)Nc2cc(S(=O)(=O)N3CCOCC3)ccc2N2CCCC2)cc1	i	6.8	3.8	15.4%	i	5.5%
O=C(N/N=C/c1ccccn1)c1ccc(Br)cc1	18.4µM*	-5.8	-0.3	u	i	u
N#CCC[C@@H]1CC[C@]2(CCCN(S(=O)(=O)c3ccccc3)C2)O1	x	x	1.1	x	x	x
CCOC(=O)c1c(C)[nH]c(C(=O)CN2C(=O)NC(C)(c3ccc4ccccc4c3)C2=O)c1C (centres undefined)	10.3µM*	0.6	3.4	25.9µM*	i	-18.6%
CCOC(=O)C(=O)Cc1nc(OCc2ccccc2)cc(OCc2ccccc2)n1	i	-14.6	-7.0	-10.2%	i	3.3%
NCCN1CCN(S(=O)(=O)c2ccc3c(c2)CCN3C(=O)C2CCC2)CC1	x	x	2.1	x	x	x
COc1nc(OC)nc(N2CCC(C(=O)NCC3CCCCC3)CC2)n1	18.4µM*	6.0	3.3	26.1%	i	0.9%
CCC[C@H](/C=C/C(=O)OC(C)(C)C)Sc1ccc(N)cc1	x	x	-3.1	x	x	x
COc1ccc(N2CCN(Cc3nc(N)nc(Nc4ccc(C)c(Cl)c4)n3)CC2)cc1	5.17µM*	-3.4	2.7	u	i	-21.4%
COC(=O)[C@]12C[C@H](CC(=O)N3CCCCC3)C(=O)N(CCC3=CCCCC3)C1=C[C@H](C(C)C)O[C@@H]2C1CC1	x	x	0.2	x	x	x
COc1ccc(NC(=O)CSc2ccc(-c3ccccn3)nn2)cc1OC	u	21.5	0.2	u	u	u
COc1ccc(NC(=O)c2cc(-c3cc(OC)c(OC)c(OC)c3)nc3ccccc23)cc1OC	20.6µM*	10.5	-4.7	-0.6%	u	1.2%
CCCn1c(=O)n(-c2ccccc2)c(=O)c2sc3ccccc3c21	i	x	6.7	4.7%	i	1.0%
CN(C)c1ccc(/C=C/c2sc3ccccc3[n+]2CCCCI)cc1	23.1µM*	x	x	x	u	x
CC(=O)N1CCN(c2ccc(Nc3ncnc4c3oc3ccccc34)cc2)CC1	20.6µM*	4.9	-17.0	u	u	-19.4%
CCOC(=O)[C@]12CCC=C1N(Cc1cccc3ccccc13)C(=O)[C@H](CC(=O)N1CCSCC1)C2	u	x	2.8	x	i	x
COc1ccc2c(c1)[nH]c1c(N3CCN(Cc4ccc5c(c4)OCO5)CC3)ncnc12	2.59µM*	-2.3	4.4	13µM*	u	-6.4%
Cc1ccc(Nc2nc(N/N=C/c3c[nH]c4ccccc34)nc(N3CCOCC3)n2)cc1	u	-5.4	-1.6	-3.0%	i	u
CCn1cc(S(=O)(=O)c2ccc(OC)cc2)c(=O)c2cc(F)c(N3CCC(C)CC3)cc21	u	x	-2.5	16.4µM*	i	0.2%
CCOCCCNC(=S)NC1CC2CCC(C1)N2Cc1ccccc1 (centres undefined)	i	10.4	-1.5	0.7%	i	4.4%
O=C1NC2=C(CCc3ccccc32)C(c2ccc(Br)cc2)N1 (centres undefined)	20.6µM*	6.4	-3.1	u	i	u
CCc1nc(Nc2ccc(N3CCN(C(C)=O)CC3)cc2)c2oc3ccccc3c2n1	u	24.4	-3.9	u	u	-7.6%
Cc1noc(C)c1CSc1nc2sc3c(c2c(=O)n1C)CCCC3	i	1.1	0.6	u	i	u
SMILES	KB-V1 cytotox	Giardia killer	PI4K2A inh	Nrf2 inh	KB-3-1 tox	A549 tox
COc1ccc(-c2ccc(OC)c(OC)c2OC)c(OC)c1OC	23.1µM*	2.0	-2.1	2.0%	i	-0.2%
COc1ccc(CCNC(=O)c2cc([N+](=O)[O-])ccc2N2CCOCC2)cc1	u	-4.9	6.0	7.3%	i	u
Cc1cc(Nc2cccc(Cl)c2)nc2ccc(NC(=O)Cc3cccc(C(F)(F)F)c3)cc12	i	x	-1.5	u	i	u
O=C(CN1C(=O)COc2ccc(Cl)cc21)Nc1ccc(F)cc1	i	x	-0.6	-16.2%	i	-0.2%
Cc1oc2ccc(O)c(CN(C)Cc3ccccc3)c2c1C(=O)Nc1cccc(Cl)c1C	x	x	0.6	4.0%	x	-8.7%
CN(C)c1ccc(-c2ccc(CCO)cc2)cc1	i	x	x	x	i	x
Fc1ccc(NC(=S)NCc2cccs2)cc1	18.4µM*	-10.3	-1.5	-21.7%	u	0.2%
COc1ccc(-c2nnc3ccc(SC(C(C)=O)C(C)=O)nn23)cc1OC	i	2.7	-2.1	-3.1%	i	1.2%
CCC(=O)Nc1nc(CC(=O)Nc2ccccc2)cs1	25.9µM*	8.7	0.0	9.6%	i	-17.7%
Cc1ccc(N=Nc2c(N)[nH]n3c(=O)cc(C)nc23)cc1	23.1µM*	1.5	11.6	-16.3%	18.4µM*	u
COc1ccccc1OC(=O)CCN1c2ccccc2Sc2ccccc21	i	5.1	2.4	1.1%	i	-1.4%
COc1cc(/C=C/C(=O)N(C)CC(=O)Nc2ccccc2SC)cc(OC)c1OC	13µM*	14.0	2.8	-2.6%	i	-3.4%
COc1ccc(NC(=O)CSc2nc(-c3cccc(C)c3)[nH]c2-c2ccccc2)cc1OC	u	x	-2.0	23.1µM*	u	u
O=S(=O)(Nc1nc2ccccc2nc1Nc1ccc2c(c1)OCO2)c1ccc(F)cc1	5.8µM*	-9.7	1.6	u	u	-12.0%
CC(=O)c1cc(-c2ccccc2)n(CCC(=O)Nc2cc(C)cc(C)c2)c1C	i	x	-1.2	x	i	-21.1%
COc1ccc(C(=O)Nc2ccc3oc(-c4cccnc4)nc3c2)cc1OC	u	-0.5	-4.3	13µM*	i	-3.3%

Bioassay records deposited in PubChem by National Center for Advancing Translational Sciences (NCATS).
